AC50 and outcome data for 30 compounds are collected here from PubChem BioAssay (EPA / NIEHS).

Activity calls are given as the source filed them. Rule for the calls: active = hit-call score of the fitted dose curve at least 0.9, where 1 is the maximum; inactive = score below 0.9.

The assay in a line: CCTE_Shafer_MEA_acute_cross_correlation_HWHM: CCTE's Neural Acute Assay for Cross Correlation at Half Width at Half Maximum, Shafer Lab (AID 2284026). The protocol:
CCTE_Shafer_MEA_acute assay is conducted using Axion Biosystems 48 well microelectrode array (MEA) plates and Maestro recording system. Each well of the MEA plate contains a grid of 16 microelectrodes embedded in the culture surface. Electrically active cells, such as neurons, can be cultured over the electrodes, and electrical activity in these cells can be recorded extracellularly. The spontaneous firing of neurons is captured from each electrode on a microsecond timescale providing both temporally and spatially precise data. […] The CCTE_Shafer_MEA_acute assay uses primary cultures of rat cortical neurons. As these cultures mature over time, neural networks develop functional activity and form cohesive networks in which electrical activity can be highly coordinated. Baseline 40-minute recordings are made on days post-plating 13 or 15, followed by a secondary 40-minute recording after chemical exposure.CCTE_Shafer_MEA_acute_cross_correlation_HWHM is a component of the CCTE_Shafer_MEA_acute assay. It measures the distance along the x-axis (phase lag) from the left half maximum height to the center of the cross-correlogram of action potential firing during a recording in a microelectrode array (MEA) using Axion Biosystems Maestro 768 channel amplifier with the AxIS adaptive spike detector. Smaller values indicate a narrower correlogram (greater synchrony). The recordings before and after chemical treatment are used to calculate a percent change in the half width at half maximum of the cross-correlogram in each well.Data from the assay component CCTE_Shafer_MEA_acute_cross_correlation_HWHM was analyzed into 1 assay endpoint. This assay endpoint, CCTE_Shafer_MEA_acute_cross_correlation_HWHM, was analyzed in the negative analysis fitting direction relative to DMSO as the negative control and baseline of activity. Using a type of functional reporter, gain or loss-of-signal activity can be used to understand electrical activity.
Spontaneous activity in the cortical cultures was recorded using an Axion Biosystems Maestro 768 channel amplifier and Axion Integrated Studios (AxIS) v1.8 (or later) software. The amplifier recorded from all channels simultaneously (gain = 1200 x; sampling rate = 12.5 kHz/channel): raw signals were filtered with a Butterworth band-pass filter (300-5000 Hz), which filters out slower local field potentials leaving only fast potentials, i.e., "spikes", arising from extracellular currents associated with action potentials (Pine 2006; Wheeler and Nam 2011). On-line spike detection of filtered signals was conducted with the AxIS adaptive spike detector, using a threshold of 8x the root mean squared (rms) noise on each channel. Any electrodes with rms noise levels greater than 5 uV were grounded (e.g., no data were recorded). Once grounded, an electrode was grounded for the duration of the experiment. All recordings were conducted at 37 C. Wells were deemed usable if on the day of the exposure >/= 10 electrodes were active (defined as >/= 5 spikes/min). On DIV 13 or 15, a minimum of three wells from one cortical culture preparation were treated with each compound (0.03-40 uM). Prior to recording baseline activity, each mwMEA plate was placed in the Maestro at 37 C and allowed to sit for 20 min while firing rates stabilized. Baseline activity (40 min) was recorded before the addition of each compound. An additional 40 min of spontaneous activity was recorded in the presence of each compound. Changes in network parameters relative to baseline were assessed following compound treatment.
One may read the AC50 as the midpoint of the concentration-response curve, whichever way the signal moves. With `CC(=O)N1CCN(c2ccc(OC[C@H]3CO[C@](Cn4ccnc4)(c4ccc(Cl)cc4Cl)O3)cc2)CC1`, the concentration at half-maximal activity (AC50) was 33.1 µM (active). With `CCCCCCCCOC(=O)c1cc(O)c(O)c(O)c1`, the AC50 is 8.04 µM (active). `CCCCOC(=O)c1ccc(O)cc1`: the result was inactive. `Clc1ccccc1C(c1ccccc1)(c1ccccc1)n1ccnc1`: the AC50 is 9.09 µM (active). As to `CN1C(=O)CC[C@H]1c1cccnc1`, the call was inactive. As for `C[C@]12CC[C@@H]3c4ccc(O)cc4CC[C@H]3[C@@H]1CC[C@H]2O`, the compound was classed as inactive. For the compound `O=C(O)c1ccccc1-n1cc(C(=O)O)c(=O)c2cc(Nc3c(F)cc(F)cc3Cl)c(Cl)cc21`, the call was inactive. Consider `NC(=O)c1nc(-c2cccc(-c3cc(F)ccc3OCC(F)(F)C(F)(F)F)c2)n[nH]1`, for which the half-maximal activity concentration (AC50) is 8.29 µM (active). Same read-out and setting: with `CN(C)C(=O)C1(N2CCCCC2)CCN(CC[C@@]2(c3ccc(Cl)c(Cl)c3)CN(C(=O)c3ccccc3)CCO2)CC1` the figure was 22.1 µM (active).

As for `CC(O)CC(C)(C)O` (stereo not given), the result was inactive. `O=C1O[C@H]([C@@H](O)CO)C(O)=C1O`: the compound was called inactive. On to `Cc1cc2c(cc1C(F)(F)F)N(C(=O)Nc1ccc(Oc3cccnc3C)nc1)CC2`, for which the compound was classed as inactive. With `NCc1cccc(C2CCN(C(=O)c3ccc(C#Cc4ccccc4F)o3)CC2)c1`, the AC50 was 34.9 µM (active). Same read-out and setting: with `CCN(CC)C(=O)c1cc(S(=O)(=O)Cc2ccccc2)c(N2CCC(c3ccccc3)CC2)cc1N(CC)CCN(C)C` the figure was 11 µM (active).

Take `CC(C)(c1cc(Br)c(O)c(Br)c1)c1cc(Br)c(O)c(Br)c1`: the result was inactive.

For `CC/C(=C(/CC)c1ccc(O)cc1)c1ccc(O)cc1`, the concentration at half-maximal activity (AC50) was 20 µM (active). On the same count and under the same terms, with `COc1cc(C(=O)NC2CCN(C)CC2)ccc1Nc1ncc2c(n1)N(C1CCCC1)CC(F)(F)C(=O)N2C` the figure was 30.1 µM (active). Consider `CC1=CC(=O)/C(=C(/C)O)C(=O)O1`, for which the call was inactive. With `Cc1c2ccccc2c(C)c2c1ccc1ccccc12`, the AC50 is 26.3 µM (active). As to `Cc1cn([C@H]2C[C@H](N=[N+]=[N-])[C@@H](CO)O2)c(=O)[nH]c1=O`, the result was inactive.

Turning to `O=c1[nH]sc2ccccc12`, the AC50 is 32.6 µM (active). The same measure, in the same setting: with `CN(C)c1ccc(C(=C2C=CC(=[N+](C)C)C=C2)c2ccc(N(C)C)cc2)cc1` the figure was 2.13 µM (active). Take `CC(C)(C)c1cc(/C=C2\SC(N)=NC2=O)cc(C(C)(C)C)c1O`: the compound was called inactive. Turning to `CN(C[C@@H](CC[N+]12CCC(C3CCCCC3)(CC1)CC2)c1ccc(Cl)c(Cl)c1)C(=O)c1cc(C(F)(F)F)cc(C(F)(F)F)c1`, the AC50 was 8 µM (active).

For the compound `CC[C@@H]1C[C@H](N(Cc2cc(C(F)(F)F)cc(C(F)(F)F)c2)C(C)=O)c2cc(C(F)(F)F)ccc2N1C(=O)OC(C)C`, the outcome was inactive. On to `c1ccc2n[nH]nc2c1`, for which the result was inactive. Take `CCCCCCCCCCCCO`: the half-maximal activity concentration (AC50) is 28.8 µM (active). On to `OC12N=C(c3ccccc3)SC1Cc1cc(Cl)ccc12` (stereo not given), for which the half-maximal activity concentration (AC50) is 31.3 µM (active). On to `CCN(Cc1cccc(S(=O)(=O)O)c1)c1ccc(C(=C2C=CC(=[N+](CC)Cc3cccc(S(=O)(=O)O)c3)C=C2)c2ccccc2S(=O)(=O)[O-])cc1`, for which the call was inactive. For `COc1cccc([C@H](O)C2CCN(CCc3ccc(F)cc3)CC2)c1OC`, the concentration at half-maximal activity (AC50) is 10.2 µM (active).
